Laboratory results as given in PubChem BioAssay AID488789 (Broad Institute, 2010).
Potency and affinity values are given separately. Results filed as inconclusive are left out. Where a call stands in place of a potency, no number is given. Active and inactive are the calls of the source.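 Rule for the calls: active = samples whose fitted half-maximal inhibition concentration is no more than ten times the top valid dose tested; inconclusive = flat response between -70 and -30, or invalid curve fit; inactive = flat within 30 of zero, potency above limit, or signal rising.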

Target: Trypsin (Sus scrofa) (UniProt P00761)
Sequence (P00761 whole entry, looked up): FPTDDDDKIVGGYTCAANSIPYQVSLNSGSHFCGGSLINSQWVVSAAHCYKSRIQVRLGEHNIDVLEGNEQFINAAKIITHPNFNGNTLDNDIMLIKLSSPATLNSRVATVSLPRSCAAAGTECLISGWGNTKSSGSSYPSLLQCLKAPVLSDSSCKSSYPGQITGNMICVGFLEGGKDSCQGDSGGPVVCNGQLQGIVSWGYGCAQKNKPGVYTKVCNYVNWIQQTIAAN
Assay: trypsin protease activity blockade – biochemical, quenched peptide fluorescence, cherry-pick, selectivity assay for Rce1 protease inhibitor project, dose response (AID 488789);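 note: more negative means stronger trypsin inhibition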

Compound	outcome
O=C(Nc1ncccn1)c1ccc([N+](=O)[O-])cc1	inactive
CC(=O)c1ccc(-c2ccc(C(=O)N3CCC(C(N)=O)CC3)o2)cc1	inactive
Cc1cc(N)c2cc(NC(=O)/C=C/c3ccccc3Cl)ccc2n1	inactive
CCOC(=O)c1ccc(NC(=O)N2CCN(Cc3ccccc3)CC2)cc1	inactive
COC(C[C@@H]1O[C@@H]1C(=O)[C@@H](C)OCc1ccccc1)OC	inactive
COc1ccccc1/C=C/C=N/NC(=O)CN1CCN(S(=O)(=O)c2ccc(C)cc2)CC1	inactive
O=c1c(-c2ccccc2)c(O)c2ccccc2n1-c1ccccc1	inactive
CS(=O)(=O)Nc1ccccc1C(=O)NC1CC2CCC1C2 (centres undefined)	inactive
Cc1c(Cl)c([N+](=O)[O-])nn1CC(=O)N1CCCc2ccccc21	inactive
COC(=O)Cn1c(CCC(=O)O)ccc1-c1ccccc1	inactive
COC(C[C@@H](O)C[C@H](O)[C@H](C)OCc1ccccc1)OC	inactive
Cc1cc(C(=O)N/N=C/c2c3ccccc3cc3ccccc23)n[nH]1	inactive
Cc1ccc(-c2nc(CN3CCCCC3)cc(CN3CCCCC3)c2O)cc1	inactive
O=C(c1cc(-c2ccccc2)nc2ccccc12)N1CCN(c2ccccn2)CC1	inactive
COc1ccc(-n2nc(C(=O)NCC(=O)N3CCC(C)CC3)c3ccccc3c2=O)cc1	inactive
CC1Oc2ccccc2C=C1/C=N/NC(=O)[C@@H](C)NC(=O)OC(C)(C)C (some centres undefined)	inactive
O=S(=O)(CC(CN1CCOCC1)N1CCOCC1)c1ccccc1 (centres undefined)	inactive
CC(C)c1c(C(=O)N/N=C/c2ccsc2)nnn1-c1nonc1N	inactive
COc1cc(C(=O)OCC(=O)Nc2ccc(SC(F)F)cc2)cc(OC)c1OC	inactive
